From PubChem BioAssay (EPA / NIEHS) come the findings set out here.

Values joined by “and” are separate entries in the source; they are usually repeats but may differ in a detail not shown here. Identical values can stand only once. Active and inactive are the calls of the source. Rule for the calls: active = hit-call score of the fitted dose curve at least 0.9, where 1 is the maximum; inconclusive = response in the unintended direction; inactive = score below 0.9.

Chain of rat CYP2A2, Cyp2a2 (gene 24895) (P15149 whole entry, looked up): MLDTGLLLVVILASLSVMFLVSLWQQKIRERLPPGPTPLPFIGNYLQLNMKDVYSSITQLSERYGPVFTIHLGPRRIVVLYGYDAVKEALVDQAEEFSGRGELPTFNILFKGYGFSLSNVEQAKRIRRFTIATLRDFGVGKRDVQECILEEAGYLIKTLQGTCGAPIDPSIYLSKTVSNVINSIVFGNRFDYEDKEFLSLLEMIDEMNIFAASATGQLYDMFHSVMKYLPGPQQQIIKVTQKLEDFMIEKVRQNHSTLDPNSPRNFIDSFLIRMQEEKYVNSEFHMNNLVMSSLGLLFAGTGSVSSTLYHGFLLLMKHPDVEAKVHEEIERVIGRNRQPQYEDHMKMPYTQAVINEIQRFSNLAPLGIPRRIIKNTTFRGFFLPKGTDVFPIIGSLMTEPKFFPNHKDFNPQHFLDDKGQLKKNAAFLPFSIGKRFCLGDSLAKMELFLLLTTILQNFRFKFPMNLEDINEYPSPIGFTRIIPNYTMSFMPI

The target of this test is rat CYP2A2, Cyp2a2 (gene 24895) (UniProt P15149). The test is described as follows: NVS_ADME_rCYP2A2: NovaScreen (NVS) CYP450-related Enzyme Activity (ADME) Assay for rat CYP2A2 (AID 2283116). The procedure:
NVS_ADME_rCYP2A2 is a biochemical, single-readout assay that uses extracted gene-proteins in a cell-free assay. Measurements were taken 0.2 hour after chemical dosing in a 96-well plate.NVS_ADME_rCYP2A2 is one of one assay component(s) measured or calculated from the NVS_ADME_rCYP2A2 assay. It is designed to make measurements of enzyme activity, a form of enzyme reporter, as detected with fluorescence intensity signals by Fluorescence technology.Data from the assay component NVS_ADME_rCYP2A2 was analyzed into 1 assay endpoint. This assay endpoint, NVS_ADME_rCYP2A2, was analyzed in the positive analysis fitting direction relative to Acetonitrile as the negative control and baseline of activity. Using a type of enzyme reporter, loss-of-signal activity can be used to understand changes in the enzymatic activity as they relate to the gene Cyp2a2. Furthermore, this assay endpoint can be referred to as a primary readout, because this assay has produced multiple assay endpoints where this one serves a enzymatic activity function. To generalize the intended target to other relatable targets, this assay endpoint is annotated to the cyp intended target family, where the subfamily is xenobiotic metabolism.
Binding assays used specific radioligands (tritiated, iodinated) with non-radioactive competitive displacement ligands in agonist or antagonist protocols (as indicated) and various reference compounds and inhibitors to titrate specific binding to receptors and transporters. Most enzyme assays (CYPs, kinases, phosphatases, proteases, HDACs) used recombinant protein and specific substrates (fluorescence mostly, some colorimetric and radioactive) and inhibitors, followed by a biochemical separation of substrate and product. All assays for the biochemical HTS were initially run in duplicate at a single concentration (10 uM for CYP450 assays and 25 uM for all others). Assay-chemical combinations meeting a pre-defined threshold (e.g., 30% inhibition and other criteria defined below) were then run in singleton concentration-response format with maximum concentration of 20 uM for CYPs and 50 uM for all others. Each assay was run with positive and negative controls, and concurrent controls on every plate. The follow-up (secondary) screen tested active chemical-pairs in concentration series, as well as a few additional assays not tested in the primary screen, some selected negative inactives, and several cases re-run in the concentration series for confirmatory purposes.
In the case of `CCCCNC(=O)OCC#CI`, the AC50 was 5.3 µM (active) and 5.4 µM (active).
The same measure, in the same setting: with `CC1COC(Cn2cncn2)(c2ccc(Oc3ccc(Cl)cc3)cc2Cl)O1` (stereo unspecified) the figure was 127 nM (active); with `N#CC(CCc1ccc(Cl)cc1)(Cn1cncn1)c1ccccc1` (stereo unspecified), 20 nM (active).
`CCNc1nc(Cl)nc(NC(C)C)n1`: the compound was classed as inactive.
`CCOP(=S)(OCC)SCn1c(=O)oc2cc(Cl)ccc21`: the AC50 is 10000 nM (active).
Take `Oc1ccccc1-c1ccccc1`: the outcome was inactive.
As to `OC(c1ccc(Cl)cc1)(c1cncnc1)c1ccccc1Cl` (stereo unspecified), the AC50 was 53.4 nM (active).
For `CCCC1COC(Cn2cncn2)(c2ccc(Cl)cc2Cl)O1` (stereo unspecified), the AC50 is 106 nM (active) and 102 nM (active).
As for `CCOC(=O)CC(SP(=S)(OC)OC)C(=O)OCC` (stereo unspecified), the AC50 was 2590 nM (active).
`COc1ccc(C(c2ccc(OC)cc2)C(Cl)(Cl)Cl)cc1`: the call was inactive.
Turning to `CCCCOC(=O)c1ccccc1C(=O)OCCCC`, the call was inactive.

In general, AC50 refers to the midpoint of the concentration-response curve, whichever way the signal moves.
